Holding throughout (assay): NCI-60 one-dose screen, 48 h (100 = growth as untreated, 0 = no growth, -100 = all killed)
For one assay, the system named is RPMI-8226 leukemia. To be noted: 10 µM unless noted.
The subject of another assay is OVCAR-8 ovarian. To be noted: 10 µM unless noted.
The test system of a further assay is OVCAR-5 ovarian. To be noted: 10 µM unless noted.
The subject of the next assay is OVCAR-4 ovarian. To be noted: 10 µM unless noted.
In the next assay the test system is SK-OV-3 ovarian. To be noted: 10 µM unless noted.
The test system of a further assay is OVCAR-3 ovarian. To be noted: 10 µM unless noted.
The subject of a further assay is HS 578T breast. To be noted: 10 µM unless noted.
The next assay relates to NCI/ADR-RES ovarian. To be noted: 10 µM unless noted.
For another assay, the system named is T-47D breast. To be noted: 10 µM unless noted.
The next assay concerns MDA-MB-435 melanoma. To be noted: 10 µM unless noted.
A further assay deals with SW-620 colon. To be noted: 10 µM unless noted.
The test system of a further assay is MCF7 breast. To be noted: 10 µM.
The test system of the next assay is HCT-116 colon. To be noted: 10 µM unless noted.
The subject of another assay is HCC-2998 colon. To be noted: 10 µM unless noted.
The next assay has as its system KM12 colon. To be noted: 10 µM unless noted.
The next assay has as its system IGROV1 ovarian. To be noted: 10 µM unless noted.
The next assay deals with BT-549 breast. To be noted: 10 µM unless noted.

The structures appear in SMILES notation. This is part of a sample that, as a whole, favours compounds with a hit. Of some 83,000 tested, about 20% had one in any assay.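 In brief: 96-well plates, 48 h treatment, single concentration, percent growth endpoint.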 A number with no mark means an inactive call. Activity calls are given as the source filed them. The calls were made as follows: active = growth percent below 10; inactive = the rest.

Take `CN(C)c1ccc(/C=C/c2ccnc3c(O)cccc23)cc1`: the growth was 1.91% (active) in the assay on RPMI-8226 leukemia; 8.43% (active) in the assay with OVCAR-8 ovarian; 35.5% with OVCAR-5 ovarian; 31.9% in the assay on OVCAR-4 ovarian; 24.7% in the assay with SK-OV-3 ovarian; 29.7% in the assay on OVCAR-3 ovarian. In addition, the growth in the assay on HS 578T breast is 43%; in the assay with NCI/ADR-RES ovarian, 19.5%; in the assay with T-47D breast, 16.9%; with MDA-MB-435 melanoma it was 18.6%; in the assay on SW-620 colon it was 21.6%; in the assay with MCF7 breast, 18.2%. The growth was 18.6% with HCT-116 colon, 55.7% with HCC-2998 colon and 16.2% in the assay with KM12 colon.

In the case of `Cn1c(/C=C(\C#N)c2ccccc2)nc2c(N3CCOCC3)nc(Cl)nc21`, the growth with RPMI-8226 leukemia is -24.3% (active); in the assay with OVCAR-8 ovarian it was 8.78% (active); in the assay with OVCAR-5 ovarian, -50.1% (active); with OVCAR-4 ovarian, -58.4% (active); with IGROV1 ovarian, -61.7% (active); in the assay on OVCAR-3 ovarian, -91.8% (active). For the same compound, the growth is -20% (active) with HS 578T breast; 3.17% (active) in the assay with NCI/ADR-RES ovarian; -37.8% (active) in the assay on T-47D breast; -77.2% (active) with BT-549 breast; -84.7% (active) in the assay with MDA-MB-435 melanoma; -74.2% (active) in the assay with SW-620 colon. In addition, the growth with MCF7 breast is -57.7% (active); with HCT-116 colon, -78.1% (active); in the assay on HCC-2998 colon, -17.2% (active); with KM12 colon it was -53% (active).

In the case of `Cc1cccc2c(=O)c3c(sc12)c(NCCN)nc1ccccc13`, the growth with RPMI-8226 leukemia is -37.9% (active); in the assay on OVCAR-8 ovarian, -25% (active); with OVCAR-5 ovarian it was -46.9% (active); with OVCAR-4 ovarian, -24.4% (active); in the assay with IGROV1 ovarian, -70.1% (active); in the assay with OVCAR-3 ovarian, -89.6% (active). Also, the growth in the assay with HS 578T breast is 37.1%; in the assay with NCI/ADR-RES ovarian, -45.5% (active); with T-47D breast it was -50.2% (active); in the assay on BT-549 breast, 72.1%; in the assay on MDA-MB-435 melanoma it was -93.9% (active); in the assay with SW-620 colon, -77.6% (active). Further, the growth is -82.1% (active) in the assay on MCF7 breast, -93.9% (active) with HCT-116 colon, -77.8% (active) in the assay with HCC-2998 colon and -90.5% (active) in the assay with KM12 colon.

In the case of `COC(=O)/C(CCC=C(C)C)=C1\[C@@H](OC(C)=O)C[C@@]2(C)[C@H]1CC(=O)N[C@H]1[C@@]3(C)CCNC(=O)[C@@H](C)[C@@H]3CC[C@@]12C`, the growth with RPMI-8226 leukemia was 97.8%; in the assay on OVCAR-8 ovarian it was 98.3%; with OVCAR-5 ovarian, 102%; with OVCAR-4 ovarian it was 101%; in the assay on IGROV1 ovarian, 105%; in the assay on OVCAR-3 ovarian it was 107%. In addition, the growth is 97.1% in the assay on HS 578T breast; 106% with NCI/ADR-RES ovarian; 88.9% in the assay on T-47D breast; 107% with BT-549 breast; 105% in the assay on MDA-MB-435 melanoma; 103% with SW-620 colon. The growth is 93% in the assay on MCF7 breast, 101% with HCT-116 colon, 103% in the assay with HCC-2998 colon and 102% with KM12 colon.

Turning to `COc1cccc2c1C=C1CCCCC3=Cc4c(OC)cccc4OC13O2`, the growth is 42.6% in the assay on RPMI-8226 leukemia; 53.1% with OVCAR-8 ovarian; 63.9% in the assay on OVCAR-5 ovarian; 57.7% with OVCAR-4 ovarian; 57.5% with IGROV1 ovarian; 14.2% with OVCAR-3 ovarian. The growth in the assay on HS 578T breast is 42.8%; in the assay on NCI/ADR-RES ovarian, 16.5%; in the assay with T-47D breast, 40.3%; in the assay with BT-549 breast it was 64%; in the assay with MDA-MB-435 melanoma, -15.8% (active); in the assay with SW-620 colon, 27.2%. Further, the growth was 26.5% with MCF7 breast, 22.1% in the assay on HCT-116 colon, 71.1% in the assay with HCC-2998 colon and 32.3% in the assay with KM12 colon.

With `N[C@@H](CC/[N+]([O-])=N/O)C(=O)O`, the growth in the assay on RPMI-8226 leukemia is 101%; in the assay on OVCAR-8 ovarian, 109%; in the assay with OVCAR-5 ovarian, 100%; with OVCAR-4 ovarian, 105%; in the assay with SK-OV-3 ovarian, 105%; with HS 578T breast, 98.4%. Also, the growth in the assay on NCI/ADR-RES ovarian is 103%; with T-47D breast, 94.4%; in the assay with BT-549 breast, 95.2%; with MDA-MB-435 melanoma, 98.4%; with SW-620 colon, 104%; in the assay on MCF7 breast, 93.7%. Also, the growth in the assay on HCT-116 colon is 99.1%; with KM12 colon, 104%.

Turning to `CSc1nc2c(c(=O)n1C)N=C1c3ccccc3C(=O)C1C(c1ccccc1)N2` (stereo not given), the growth was 94.9% in the assay on RPMI-8226 leukemia; 77.7% with OVCAR-8 ovarian; 87.9% in the assay with OVCAR-5 ovarian; 72.6% in the assay on OVCAR-4 ovarian; 30.4% with IGROV1 ovarian; 39.4% in the assay on OVCAR-3 ovarian. Also, the growth in the assay with HS 578T breast is 71.8%; with NCI/ADR-RES ovarian, 55.8%; with T-47D breast, 61.9%; with BT-549 breast it was 82.3%; in the assay with MDA-MB-435 melanoma, 7.03% (active); in the assay on SW-620 colon, 70.7%. Moreover, the growth is 58.7% in the assay with MCF7 breast, 71.3% in the assay on HCT-116 colon, 64.8% with HCC-2998 colon and 63.5% in the assay with KM12 colon.

Turning to `COC(=O)c1c2c(c(C)[n+]([O-])c1C)C(=O)C(NCc1ccc(F)c(F)c1)=CC2=O`, the growth in the assay on RPMI-8226 leukemia was 29.9%; with OVCAR-8 ovarian, 4.63% (active); with OVCAR-5 ovarian it was 41.4%; with OVCAR-4 ovarian it was -93.4% (active); in the assay on IGROV1 ovarian, 0.321% (active); with OVCAR-3 ovarian it was -19% (active). The growth in the assay on HS 578T breast was 80.2%; with NCI/ADR-RES ovarian, -6.62% (active); in the assay on T-47D breast, 10.9%; with BT-549 breast, 66.4%; in the assay on MDA-MB-435 melanoma, -88.4% (active); in the assay with SW-620 colon, 3.6% (active). Moreover, the growth was -43.3% (active) in the assay on MCF7 breast, 1.74% (active) in the assay with HCT-116 colon, 9.25% (active) in the assay with HCC-2998 colon and 10.4% in the assay with KM12 colon.

For the compound `COc1ccc(Nc2nc(N/N=C/c3ccc(O)cc3)nc(Nc3ccc([N+](=O)[O-])cc3)n2)cc1`, the growth in the assay on RPMI-8226 leukemia was 99.7%; in the assay with OVCAR-8 ovarian it was 100%; in the assay on OVCAR-5 ovarian, 109%; with OVCAR-4 ovarian it was 111%; in the assay with IGROV1 ovarian, 121%; with OVCAR-3 ovarian, 124%. Further, the growth in the assay with HS 578T breast was 110%; in the assay on NCI/ADR-RES ovarian it was 109%; in the assay on T-47D breast it was 109%; with BT-549 breast it was 114%; in the assay on MDA-MB-435 melanoma, 116%; in the assay with SW-620 colon it was 112%. Moreover, the growth in the assay with MCF7 breast was 97.4%; in the assay with HCT-116 colon, 105%; with HCC-2998 colon it was 102%; in the assay on KM12 colon, 121%.

Turning to `COC(=O)/C(CCC=C(C)C)=C1\[C@@H](OC(C)=O)C[C@@]2(C)[C@H]1CC(=O)[C@H]1[C@@]3(C)CC[C@H](NCc4ccccc4)[C@@H](C)[C@@H]3CC[C@@]12C`, the growth was 49.5% in the assay with RPMI-8226 leukemia; 92.4% in the assay with OVCAR-8 ovarian; 95% in the assay on OVCAR-5 ovarian; 80.7% in the assay on OVCAR-4 ovarian; 73.4% with IGROV1 ovarian; 89.2% with OVCAR-3 ovarian. Besides, the growth was 73.7% in the assay on HS 578T breast; 88.3% in the assay with NCI/ADR-RES ovarian; 92.3% with T-47D breast; 89.7% with BT-549 breast; 91.2% with MDA-MB-435 melanoma; 81.5% in the assay on SW-620 colon. Further, the growth in the assay with MCF7 breast is 82.2%; with HCT-116 colon, 73%; in the assay with HCC-2998 colon, 66.6%; in the assay with KM12 colon, 101%.

With `O=c1c2cccc(F)c2sc2c(N3CCNCC3)nc3ccccc3c12`, the growth was 1.83% (active) in the assay on RPMI-8226 leukemia; 32.7% in the assay on OVCAR-8 ovarian; 61.9% with OVCAR-5 ovarian; 46.9% in the assay with OVCAR-4 ovarian; 28.3% in the assay on IGROV1 ovarian; 30.9% in the assay on OVCAR-3 ovarian. Besides, the growth in the assay on HS 578T breast is 34.8%; in the assay with NCI/ADR-RES ovarian it was 42.6%; in the assay with T-47D breast, 36.3%; in the assay with BT-549 breast, 73.7%; with MDA-MB-435 melanoma, 2.82% (active); with SW-620 colon, -39.8% (active). The growth with MCF7 breast is -20.6% (active); with HCT-116 colon it was 7.91% (active); in the assay on HCC-2998 colon it was -6.49% (active); in the assay on KM12 colon, 10.4%.

`NCCOc1ncccc1/C=C1\c2ccccc2-c2ccc(F)cc21`: the growth in the assay with RPMI-8226 leukemia is -14.6% (active); in the assay on OVCAR-8 ovarian it was 14.9%; in the assay with OVCAR-5 ovarian, 32.1%; in the assay with OVCAR-4 ovarian, 43.3%; in the assay with IGROV1 ovarian, 26.1%; with OVCAR-3 ovarian it was 36.7%. For the same compound, the growth was 44.2% with HS 578T breast; 29.9% with NCI/ADR-RES ovarian; 21.2% with T-47D breast; 82.4% with BT-549 breast; 60.7% in the assay on MDA-MB-435 melanoma; 14.7% in the assay on SW-620 colon. For the same compound, the growth in the assay with MCF7 breast is 14.9%; in the assay with HCT-116 colon it was 15%; with HCC-2998 colon it was 18.3%; in the assay with KM12 colon, 8.88% (active).

As for `O=c1c2cc(F)ccc2sc2c(NCCN3CCCC3)nc3ccccc3c12`, the growth in the assay with RPMI-8226 leukemia is 33.9%; in the assay with OVCAR-8 ovarian it was 63%; with OVCAR-5 ovarian it was 72.1%; in the assay on OVCAR-4 ovarian, 54.2%; with IGROV1 ovarian, 61.7%; in the assay with OVCAR-3 ovarian, 48.8%. Moreover, the growth was 56.8% with HS 578T breast; 66.4% in the assay on NCI/ADR-RES ovarian; 61.9% with T-47D breast; 86.7% with BT-549 breast; 23.2% in the assay with MDA-MB-435 melanoma; 19.1% in the assay on SW-620 colon. Further, the growth is 30.4% in the assay with MCF7 breast, 39.1% with HCT-116 colon, 30.9% in the assay with HCC-2998 colon and 39.5% in the assay with KM12 colon.

Values taken from PubChem BioAssay (NCI).
